We go through seven molecules from PubChem BioAssay (EPA / NIEHS).

Test [1] can be described thus: CCTE_Deisenroth_AIME_384WELL_CTox_Active: Cytotoxicity Assessment (CTOX) in CCTE's 384-well Estrogen Receptor Transactivation Assay with AIME metabolic competence (metabolism positive), Deisenroth Lab (AID 2284037).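 Note: chemicals first conditioned 2 h by alginate-bound induced rat liver S9 before cells; activity means signal loss indicating cell death.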 In short, it runs like this: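 VM7Luc4E2 breast cells received medium pre-incubated 2 h with chemical over alginate microspheres holding induced male Sprague Dawley rat liver S9; viability read 24 h later by protease-substrate fluorescence. Loss of signal, bidirectional fit, 0.002–200 uM.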

The nature of test [2]: CCTE_Deisenroth_AIME_384WELL_CTox_Inactive: Cytotoxicity Assessment (CTOX) in CCTE's 384-well Estrogen Receptor Transactivation Assay without AIME metabolic competence (metabolism negative), Deisenroth Lab (AID 2284039).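 Note: cell viability via live-cell protease substrate cleaved to fluorescent probe; cells exposed 24 h to medium preincubated 2 h with alginate-water beads without S9.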 The essentials:
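VM7Luc4E2 human breast cells received conditioned medium from a 2 h incubation of chemical with alginate-water microspheres (no S9), then were exposed 24 h. Viability was read as protease-substrate cleavage to a fluorescent probe; loss of signal was fitted bidirectionally over 0.002–200 uM.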

Inconclusive results are not listed. The source made the active and inactive calls. Rule for the calls: active = hit-call score of the fitted dose curve at least 0.9, where 1 is the maximum; inconclusive = response in the unintended direction; inactive = score below 0.9.

The AC50 is the concentration at which the activity in the assay is half-maximal.

`Nc1ccc2cc(S(=O)(=O)O)cc(O)c2c1N=Nc1ccccc1C(F)(F)F`: the AC50 in test [1] was 46.4 µM (active); in test [2] it was 38.2 µM (active). As to `CCCCC(CC)COC(=O)c1ccc(O)cc1` (stereo not drawn), the call in test [1] was inactive. Besides, the AC50 in test [2] is 61.6 µM (active). As to `CCCCCCC(C)(C)S`, the outcome in test [1] and in test [2] was inactive. For the molecule `O=[N+]([O-])c1ccc(O)cc1C(F)(F)F`, the AC50 in test [1] is 62.2 µM (active); in test [2] it was 34.9 µM (active). For the molecule `O=C(O)c1ccc(O)cc1`, the call in test [2] was inactive. Consider `Clc1ccc(C(c2ccccc2Cl)C(Cl)Cl)cc1` (stereo not drawn), for which the AC50 is 100 µM (active) in test [1] and 152 µM (active) in test [2]. In the case of `CCCCCCCCC=CCCCCCCCC1=NCCN1CCO`, the result in test [1] and in test [2] was inactive.
